{"source": "PubChem BioAssay (NCATS)", "note": "Inconclusive results are not listed. A call without a number means that no potency is given here. Active and inactive are the calls of the source. Calls follow the shape of the dose curve; as a rule, active = well fitted inhibition curve with a large enough effect; inconclusive = small, poorly fitted or top-dose-only effect; inactive = flat fitted curve, though single readings scatter. Potency is read from the fitted curve at half-maximal effect.", "data": [{"test_system": "Zika virus NS2B-NS3 protease", "assay": "Primary screen GU AMC qHTS for Zika virus inhibitors (AID 1347154); also: nearly all actives have a fitted effect of over 70% in size", "details": "Zika NS2B-NS3 unlinked protease, AMC fluorogenic substrate; series mostly up to 54.1 µM", "outline": "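Unlinked Zika NS2B hydrophilic domain/NS3 protease domain noncovalent complex (25 nM final) in 10 mM Tris-HCl pH 8.0, 0.01% Tween 20, with AMC peptide substrate. Fluorescence (ex 340, em 450 nm) change over 15 min, room temperature; percent inhibition fitted to 4-parameter Hill equation.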", "values": [{"smiles": "CN(C)c1nc(Cc2ccc(NC(=O)c3ccc4ccccc4c3)cc2)nc(Cl)c1CC(=O)O", "Potency": "inactive"}, {"smiles": "Clc1cccc(-n2nnnc2NCc2ccccc2Oc2ccccn2)c1Cl", "Potency": "inactive"}, {"smiles": "CN(C1CCc2c(c3ccccc3n2CC(=O)O)C1)S(=O)(=O)c1ccc(F)cc1", "note": "(stereo not given)", "Potency": "inactive"}, {"smiles": "COc1cc(OC2CCN(C)CC2)ccc1Nc1ncc2c(n1)n(C1CCCC1)c(=O)n2C", "Potency": "inactive"}, {"smiles": "Nc1ncnc2c1c(-c1cccc(OCc3ccccc3)c1)cn2C1CC(CN2CCCC2)C1", "note": "(stereo not given)", "Potency": "inactive"}, {"smiles": "CCCCCCCCCC(=O)N[C@@H](Cc1c[nH]c2ccccc12)C(=O)N[C@H](CC(N)=O)C(=O)N[C@@H](CC(=O)O)C(=O)N[C@@H]1C(=O)NCC(=O)N[C@@H](CCCN)C(=O)N[C@@H](CC(=O)O)C(=O)N[C@H](C)C(=O)N[C@@H](CC(=O)O)C(=O)NCC(=O)N[C@H](CO)C(=O)N[C@@H]([C@@H](C)CC(=O)O)C(=O)N[C@@H](CC(=O)c2ccccc2N)C(=O)O[C@@H]1C", "Potency": "inactive"}, {"smiles": "O=C(O)[C@H](Cc1c[nH]c2ccccc12)N1C(=O)c2ccccc2C1=O", "Potency": "inactive"}, {"smiles": "CC1COC2(CCN(c3nc(=O)c4cc(C(F)(F)F)cc([N+](=O)[O-])c4s3)CC2)O1", "note": "(stereo not given)", "Potency": "inactive"}, {"smiles": "COc1cc2ncn(-c3cc(OCc4ccccc4C(F)(F)F)c(C(N)=O)s3)c2cc1OC", "Potency": "inactive"}, {"smiles": "COC(=O)C1=C(C)NC(C)=C(C(=O)OCCN2CCN(C(c3ccccc3)c3ccccc3)CC2)C1c1cccc([N+](=O)[O-])c1", "note": "(stereo not given)", "Potency": "inactive"}, {"smiles": "C1=CCOCc2cc(ccc2OCCN2CCCC2)Nc2nccc(n2)-c2cccc(c2)OCC1", "Potency": "inactive"}, {"smiles": "OCc1ccc(-c2ccc(-c3ccc(CO)s3)o2)s1", "Potency": "26.7 µM (active)"}, {"smiles": "C[C@]12CC[C@H](O)CC1=CCC1C2CC[C@]2(C)C(n3cnc4ccccc43)=CCC12", "note": "(stereo not given in full)", "Potency": "inactive"}, {"smiles": "Nc1nc(NCCNc2ncc(-n3ccnc3)c(-c3ccc(Cl)cc3Cl)n2)ccc1[N+](=O)[O-]", "Potency": "inactive"}, {"smiles": "O=C(O)c1ccc2c(c1)nc(Nc1cccc(Cl)c1)c1ccncc12", "Potency": "inactive"}, {"smiles": "O=C(CCCCCCNC(=O)c1cnc(N(c2ccccc2)c2ccccc2)nc1)NO", "Potency": "inactive"}, {"smiles": "CC(=O)OCCN1C(=O)c2c(C)nc3ccc(S(=O)(=O)N4CCOCC4)cc3c2C1=O", "Potency": "inactive"}, {"smiles": "CCN(CC)CCNC(=O)c1ccc2nc(-c3ccccc3)c(-c3ccc(CN4CCC(n5c(=O)[nH]c6ccccc65)CC4)cc3)nc2c1", "Potency": "inactive"}, {"smiles": "COc1cc(C)c(Sc2cnc(NC(=O)c3ccc(CNC(C)C(C)C)cc3)s2)cc1C(=O)N1CCN(C(C)=O)CC1", "note": "(stereo not given)", "Potency": "inactive"}, {"smiles": "Fc1cc(-c2cccc3ncc(-c4cnn(C5CCNCC5)c4)nc23)cc(F)c1CN1CCOCC1", "Potency": "inactive"}, {"smiles": "Cc1cc(Nc2cc(CN3CCOCC3)c3nc(C)c(Cc4ccc(Cl)cc4F)n3n2)n[nH]1", "Potency": "inactive"}, {"smiles": "COc1cc2ncnc(Nc3ccc(F)c(Cl)c3)c2cc1NC(=O)C=CCN1CCCCC1", "Potency": "inactive"}, {"smiles": "CC(C)c1noc(N2CCC(COc3ccc(-c4ccc(S(C)(=O)=O)cc4)nc3)CC2)n1", "Potency": "inactive"}, {"smiles": "CNC(=O)c1cc(Oc2ccc(NC(=O)Nc3cc(C(C)(C)C)nn3-c3ccc4ncccc4c3)c(F)c2)ccn1", "Potency": "inactive"}, {"smiles": "C[C@H]1C[C@@H]2[C@@H]([C@@H](O)C[C@@]3(C)[C@H]2CC[C@]3(O)C(=O)CO)[C@@]2(C)C=CC(=O)C=C12", "Potency": "inactive"}, {"smiles": "c1cc(-c2cnn3cc(-c4ccc(OCCN5CCCCC5)cc4)cnc23)ccn1", "Potency": "inactive"}, {"smiles": "O=C(Nc1nc2cccc(-c3ccc(CN4CCS(=O)(=O)CC4)cc3)n2n1)C1CC1", "Potency": "inactive"}, {"smiles": "Cn1cncc1[C@@](N)(c1ccc(Cl)cc1)c1ccc2c(c1)c(-c1cccc(Cl)c1)cc(=O)n2C", "Potency": "inactive"}, {"smiles": "CC(C)Nc1cc(C(F)(F)F)cc2nc(NC(=O)c3cccnc3)nn12", "Potency": "inactive"}, {"smiles": "CCc1cc2c(cc1N1CCC(N3CCOCC3)CC1)C(C)(C)c1[nH]c3cc(C#N)ccc3c1C2=O", "Potency": "inactive"}, {"smiles": "CC(=O)c1c(C)c2cnc(Nc3ccc(N4CCNCC4)cn3)nc2n(C2CCCC2)c1=O", "Potency": "inactive"}, {"smiles": "COc1ccc(CC2c3cc(OC)c(OC)cc3CC[N+]2(C)CCC(=O)OCCCCCOC(=O)CC[N+]2(C)CCc3cc(OC)c(OC)cc3C2Cc2ccc(OC)c(OC)c2)cc1OC", "note": "(stereo not given)", "activity change, negative = inhibition": "4.96% [at 6.83 µM] (inactive)"}, {"smiles": "C1Cc2[nH]nc(-c3nn[nH]n3)c2C1", "Potency": "inactive"}, {"smiles": "CC1(C)CC(=O)c2c(C(F)(F)F)nn(-c3ccc(C(N)=O)c(NC4CCC(OC(=O)CN)CC4)c3)c2C1", "note": "(stereo not given)", "Potency": "inactive"}, {"smiles": "Nc1nc(Nc2ccc(S(N)(=O)=O)cc2)nn1C(=O)c1c(F)cccc1F", "Potency": "inactive"}]}]}
